Data published in PubChem BioAssay (Tox21).
Records with an inconclusive call do not appear. Entries that show only a call come without a potency. Calls of active or inactive are those of the source. Calls follow the shape of the full dose curve.

test system: estrogen-related receptor alpha (ERRalpha) with PGC-1alpha coactivator, human; test: qHTS assay to identify small molecule antagonists of the estrogen related receptor signaling pathway with the pleiotropic PPARgamma coactivator (PGC) (AID 1224821); details: ERR/PGC reporter cell line, luciferase, antagonist mode; series mostly up to 46.1 µM; also: nearly all actives have a fitted effect of over 50% in size
Outline: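 PGC/ERR reporter cell line, plated 6 h before compound addition, then exposed 18 h at 37 °C. Luciferase activity read by luminescence 30 min after One-Glo addition; decrease indicates antagonism.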
Potency is read from the fitted curve at half-maximal effect.

Structure (SMILES)	Potency
CCCN(CCC)CCc1ccc(O)c(O)c1	inactive
CN(N=O)c1ccc(O)c(O)c1	inactive
Clc1cc(I)cc(Cl)c1NC1=NCCN1	inactive
O=C(O)[C@@H]1CCN1	inactive
C[N+]1(C)CCc2cc3c(cc2[C@H]1[C@@H]1OC(=O)c2c1ccc1c2OCO1)OCO3	inactive
CC(C)Oc1cccnc1N(C)C1CCN(Cc2ccccc2)CC1	inactive
COc1ccc2c(c1O)-c1cccc3c1[C@@H](C2)N(C)CC3	inactive
CC(C)(O)[C@@H]1[C@H]2OC(=O)[C@@H]1[C@]1(O)C[C@H]3O[C@]34C(=O)O[C@H]2[C@]14C (tested in a mixture with another compound)	inactive
NCCc1ccc(S(=O)(=O)F)cc1	inactive
C[N+](C)(C)CC#CCN1CCCC1=O	inactive
COc1cc(C(O)CN)ccc1O (stereo not given)	inactive
NCCc1c[nH]c2ccc(O)cc12	inactive
C[C@H](Cc1ccc2c(c1)OC(C(=O)O)(C(=O)O)O2)NC[C@H](O)c1cccc(Cl)c1	inactive
CCCN1CCC[C@@H](c2cccc(O)c2)C1	inactive
NCCc1c[nH]c2ccccc12	inactive
COc1ccc(CNC(=O)/C=C/c2ccc3[nH]cc(CCN(C)C)c3c2)cc1	inactive
COc1ccc2[nH]c3c(c2c1)CCNC3	inactive
COc1ccc2c(c[n+](C)c3c4cc5c(cc4ccc23)OCO5)c1OC	10.6 µM (active)
C[C@H]1C2Cc3ccc(O)cc3[C@@]1(C)CCN2CC1CC1	inactive
NC(=NCCC[C@H](N)C(=O)O)N[N+](=O)[O-]	inactive
